PubChem BioAssay (Tox21)
Records with an inconclusive call do not appear. Calls of active or inactive are those of the source. Calls come from the whole dose curve; as a rule, active = well fitted curve in the direction sought with a large enough effect in the repeat runs; inconclusive = weak or mixed curves; inactive = no such curve, though single readings can be large; an effect the other way counts as inactive or inconclusive.

Columns and labels:
[1] = qHTS RealTime-Glo MT Cell Viability Assay in HEK293 cells - 0 hour (AID 1224880); note: top concentration of the series differs between compounds; nearly all actives have a fitted effect of over 45% in size
How it was run: (§1)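 Luminescence readout at each listed time point; HEK293, 600 cells/well, RealTime-Glo MT reagent added with cells; compounds pinned (23 nL in DMSO) after 5 h at 37 C; continuous culture at 37 C.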

[2] = A CellTox Green Cytotoxicity Assay to monitor cytotoxicity in HEK293 cells - 32 hour (AID 1224881); note: nearly all actives have a fitted effect of over 40% in size
How it was run: (§2)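 Read-out: fluorescence of a cell-impermeant cyanine dye staining DNA of dead cells, proportional to cytotoxicity. HEK293, 600 cells/well with reagent, compound (23 nL DMSO) added after 5 h; reads at 0, 8, 16, 24, 32, 40 h.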

[3] = A CellTox Green Cytotoxicity Assay to monitor cytotoxicity in HepG2 cells - 0 hour (AID 1224882); note: nearly all actives have a fitted effect of over 35% in size
How it was run: (§3)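 HepG2, 600 cells/well premixed w/ CellTox Green; 5 h settle, 37 C/5% CO2; pintool cpd add (DMSO); 37 C, 40 h; fluorescence read at 0, 8, 16, 24, 32, 40 h.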

[4] = A CellTox Green Cytotoxicity Assay to monitor cytotoxicity in HepG2 cells - 32 hour (AID 1224883); note: nearly all actives have a fitted effect of over 50% in size
How it was run: as §3

[5] = A CellTox Green Cytotoxicity Assay to monitor cytotoxicity in HEK293 cells - 8 hour (AID 1224884); note: nearly all actives have a fitted effect of over 35% in size
How it was run: as §2

[6] = qHTS RealTime-Glo MT Cell Viability Assay in HepG2 cells - 16 hour (AID 1224885); note: nearly all actives have a fitted effect of over 50% in size
How it was run: (§4)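 Cells + NanoLuc/prosubstrate dispensed (600 cells/well) → 5 h at 37 C/5% CO2 → compounds in DMSO transferred → 40 h incubation at 37 C, luminescence read at 0, 8, 16, 24, 32, 40 h.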

[7] = qHTS RealTime-Glo MT Cell Viability Assay in HEK293 cells - 24 hour (AID 1224886); note: top concentration of the series differs between compounds; nearly all actives have a fitted effect of over 50% in size
How it was run: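 Tox21 10K qHTS, HEK293, 600 cells/well, RealTime-Glo reagent co-dispensed with cells; 5 h preincubation, compound by pintool, 37 C, luminescence at 0–40 h.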

[8] = qHTS RealTime-Glo MT Cell Viability Assay in HEK293 cells - 8 hour (AID 1224887); note: top concentration of the series differs between compounds; nearly all actives have a fitted effect of over 50% in size
How it was run: as §1

[9] = A CellTox Green Cytotoxicity Assay to monitor cytotoxicity in HEK293 cells - 16 hour (AID 1224888); note: nearly all actives have a fitted effect of over 35% in size
How it was run: as §2

[10] = qHTS RealTime-Glo MT Cell Viability Assay in HepG2 cells - 0 hour (AID 1224889); note: nearly all actives have a fitted effect of over 50% in size
How it was run: as §4
% is set by controls: 0 for no effect and ±100 for the full control effect.

O=C(O)c1ccccc1Nc1cc(Cl)ccc1C(=O)O
inactive: activity change, negative = cytotoxicity [1] -6.06% [at 15.8 µM] | cytotoxicity increase [2] -11.6% [at 15.8 µM] | cytotoxicity [3] -1.43% [at 15.8 µM] | cytotoxicity increase [4] 20.7% [at 15.8 µM] | cytotoxicity increase [5] -18.6% [at 15.8 µM] | activity change, negative = cytotoxic [6] 0.467% [at 15.8 µM] | activity change, negative = cytotoxicity [7] 7.65% [at 15.8 µM] | activity change, negative = cytotoxicity [8] -4.99% [at 15.8 µM] | activity change [9] -3.78% [at 15.8 µM, active compounds read high] | activity change, negative = cytotoxicity [10] -2.93% [at 15.8 µM]

CC(C)NC[C@@H](O)COc1cccc2ccccc12
inactive: outcome [1] | Potency [2] | Potency [3] | Potency [4] | Potency [5] | outcome [6] | Potency [7] | Potency [8] | Potency [9] | Potency [10]

CC(C)=CCCC(C)CCOC=O (stereo not drawn)
inactive: outcome [1] | Potency [2] | Potency [3] | Potency [4] | Potency [5] | outcome [6] | Potency [7] | Potency [8] | Potency [9] | Potency [10]

CC1=C(O)C(=O)OC1C (stereo not drawn)
inactive: outcome [1] | Potency [2] | Potency [3] | Potency [4] | Potency [5] | outcome [6] | Potency [7] | Potency [8] | Potency [9] | Potency [10]

O=C1CCCc2ccccc21
inactive: outcome [1] | Potency [2] | Potency [3] | Potency [4] | Potency [5] | outcome [6] | Potency [7] | Potency [8] | Potency [9] | Potency [10]

CCOC(=O)C(Br)c1ccccc1 (stereo not drawn)
inactive: outcome [1] | Potency [2] | Potency [3] | Potency [4] | Potency [5] | outcome [6] | Potency [7] | Potency [8] | Potency [9] | Potency [10]

CN(C)Cc1ccccc1
inactive: outcome [1] | Potency [2] | Potency [3] | Potency [4] | Potency [5] | outcome [6] | Potency [7] | Potency [8] | Potency [9] | Potency [10]

O=C(O)[C@@H](O)[C@H](O)[C@H](O)[C@@H](O)C(=O)O
inactive: outcome [1] | Potency [2] | Potency [3] | Potency [4] | Potency [5] | outcome [6] | Potency [7] | Potency [8] | Potency [9] | Potency [10]

CCCCCCCCCC#N
inactive: outcome [1] | Potency [2] | Potency [3] | Potency [4] | Potency [5] | outcome [6] | Potency [7] | Potency [8] | Potency [9] | Potency [10]

CS(=O)(=O)c1ccc([C@@H](O)[C@@H](CF)NC(=O)C(Cl)Cl)cc1
inactive: outcome [1] | Potency [2] | Potency [3] | Potency [4] | Potency [5] | outcome [6] | Potency [7] | Potency [8] | Potency [9] | Potency [10]

Nc1cccc(S(=O)(=O)O)c1
inactive: outcome [1] | Potency [2] | Potency [3] | Potency [4] | Potency [5] | outcome [6] | Potency [7] | Potency [8] | Potency [9] | Potency [10]

O=c1oc2c(O)c(O)cc3c(=O)oc4c(O)c(O)cc1c4c23
inactive: activity change, negative = cytotoxicity [1] -5.71% [at 15.8 µM] | cytotoxicity increase [2] 18.3% [at 15.8 µM] | cytotoxicity [3] -11.8% [at 15.8 µM] | cytotoxicity increase [4] 19.5% [at 15.8 µM] | cytotoxicity increase [5] 7.37% [at 15.8 µM] | activity change, negative = cytotoxic [6] -6.97% [at 15.8 µM] | activity change, negative = cytotoxicity [7] -7.55% [at 15.8 µM] | activity change, negative = cytotoxicity [8] -0.845% [at 15.8 µM] | activity change [9] 13% [at 15.8 µM, active compounds read high] | activity change, negative = cytotoxicity [10] 0.919% [at 15.8 µM]

O=C(O)C(=O)Cc1c[nH]c2ccccc12
inactive: outcome [1] | Potency [2] | Potency [3] | Potency [4] | Potency [5] | outcome [6] | Potency [7] | Potency [8] | Potency [9]

Cc1ncc(CO)c(CN)c1O
inactive: outcome [1] | Potency [2] | Potency [3] | Potency [4] | Potency [5] | outcome [6] | Potency [7] | Potency [8] | Potency [9] | Potency [10]

COC(=O)c1ccc2cc(C(=O)OC)ccc2c1
inactive: activity change, negative = cytotoxicity [1] 3.21% [at 15.8 µM] | cytotoxicity increase [2] 1.19% [at 15.8 µM] | cytotoxicity [3] -8.67% [at 15.8 µM] | cytotoxicity increase [4] -17.5% [at 15.8 µM] | cytotoxicity increase [5] -0.0057% [at 15.8 µM] | activity change, negative = cytotoxic [6] 3.7% [at 15.8 µM] | activity change, negative = cytotoxicity [7] -1.22% [at 15.8 µM] | activity change, negative = cytotoxicity [8] 0.421% [at 15.8 µM] | activity change [9] 2.83% [at 15.8 µM, active compounds read high] | activity change, negative = cytotoxicity [10] 9.21% [at 15.8 µM]

CC(C)C[C@H](NC(=O)OCC1c2ccccc2-c2ccccc21)C(=O)O
inactive: outcome [1] | Potency [2] | Potency [3] | Potency [4] | Potency [5] | outcome [6] | Potency [7] | Potency [8] | Potency [9]

Cc1c(C(=O)NCCO)[n+](=O)c2ccccc2n1[O-]
inactive: outcome [1] | Potency [2] | Potency [3] | Potency [4] | Potency [5] | outcome [6] | Potency [7] | Potency [8] | Potency [9] | Potency [10]

CC(C)S
inactive: outcome [1] | Potency [2] | Potency [3] | Potency [4] | Potency [5] | outcome [6] | Potency [7] | Potency [8] | Potency [9] | Potency [10]

Oc1ccccc1F
inactive: outcome [1] | Potency [2] | Potency [3] | Potency [4] | Potency [5] | outcome [6] | Potency [7] | Potency [8] | Potency [9] | Potency [10]

O=C(O)[C@@H]1CSCN1
inactive: outcome [1] | Potency [2] | Potency [3] | Potency [4] | Potency [5] | outcome [6] | Potency [7] | Potency [8] | Potency [9] | Potency [10]

Cc1cc(S(=O)(=O)O)c(N)cc1Cl
inactive: outcome [1] | Potency [2] | Potency [3] | Potency [4] | Potency [5] | outcome [6] | Potency [7] | Potency [8] | Potency [9] | Potency [10]

CN1C(=O)CC(c2ccccc2)C1=O (stereo not drawn)
inactive: outcome [1] | Potency [2] | Potency [3] | Potency [4] | Potency [5] | outcome [6] | Potency [7] | Potency [8] | Potency [9] | Potency [10]
